Molecules are shown by their SMILES. Hit rate of the full screen: of about 59,000 compounds, about 60 (0.1%) were called active. No rule for the calls is given here. The entries come from a sample that favours actives as a whole.

The nature of the test: qHTS Assay for Spectroscopic Profiling in A488 Spectral Region. The conditions noted are these: compound autofluorescence; max dye equivalency: Compound Type: qHTS ECL - SigmaAldrich, hits give high values unless noted; outcome: dye equivalency, Compound Type: qHTS ECL - MLSMR unless noted. The gist of the method:
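Compound autofluorescence was read in 100 mM Tris pH 8.0 after 15 min at room temperature, ex 480 nm/em 540 nm. Intensities were converted to A488 dye-equivalent concentration using an on-plate six-point A488 standard curve.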
`CCOC(=O)c1[nH]c2ccccc2c1N=C(C)N(CC)CC`: the outcome was inactive. The same measure, in the same setting: then `Cc1cc(C)n2nc(C(=O)Oc3ccc4c(c3)OCO4)nc2n1`, with “inactive”; and `COc1cccc(Cn2c(=O)c(CCc3ccccc3)nc3cnc(N(C)C)nc32)c1`, with “inactive [dye equivalency, Compound Type: qHTS ECL - Pharmacopeia]”. On the same count and under the same terms, then `CCCc1cc(=O)[nH]c(SCc2ccc(C#N)cc2)n1`, with “inactive [dye equivalency, Compound Type: qHTS ECL - DPISMR]”; and `Nc1nc(N)c2[nH]c(CNc3ccc(C(=O)O)cc3)nc2n1`, with “inactive [dye equivalency, Compound Type: qHTS ECL - NCI]”; and `O=C(NCc1ccc(Cl)cc1)c1cc2c(nc3sccn32)s1`, with “inactive”. The same measure, in the same setting: then `COCCNc1cc(-c2c(C)noc2C)ncn1`, with “inactive [dye equivalency, Compound Type: qHTS ECL - Pharmacopeia]”. In the case of `Cn1cccc1C(=O)N1CCC2(CC1)CN(c1cccc(-c3ccccc3)c1)C2`, the outcome is “inactive [dye equivalency, Compound Type: qHTS ECL - Pharmacopeia]”. Regarding `CC(C)NC(=O)N1CCC2(CC1)CCN(C(=O)c1cccn1C)CC2`, the outcome is “inactive [dye equivalency, Compound Type: qHTS ECL - Pharmacopeia]”. For `COc1ccc(-c2nc3cnc(OC)nc3n(Cc3ccc(F)cc3)c2=O)cc1`, the outcome is “inactive [dye equivalency, Compound Type: qHTS ECL - Pharmacopeia]”. Consider `CC(C)NC(=O)N1CC[C@@]2(CCCN(C(=O)c3cccc(F)c3)C2)C1`, for which the max dye equivalency was 33 nM [Compound Type: qHTS ECL - Pharmacopeia, hits give high values] (active). Take `CNC(=O)NCCN1CCCC1=O`: the result was inactive. The same measure, in the same setting: for `Cc1cc(C(F)(F)F)n2ncc(-c3ccccc3)c2n1` the value was “inactive [dye equivalency, Compound Type: qHTS ECL - DPISMR]”; for `CCOc1ccc(-n2c(SC(C)C(=O)OC)nc3c(c2=O)SCC3)cc1` (stereo not given), “inactive”. Same read-out and setting: then `O=C(NC1CCCCC1)N1CCc2[nH]c3ccccc3c2C1`, with “inactive [dye equivalency, Compound Type: qHTS ECL - DPISMR]”; and `COc1ccc(-c2nc3cnc(N(C)C)nc3n(Cc3cccs3)c2=O)cc1`, with “inactive [dye equivalency, Compound Type: qHTS ECL - Pharmacopeia]”; and `CN(C)C(=O)c1ccc(-c2cncnc2Nc2ccccc2)cc1`, with “inactive [dye equivalency, Compound Type: qHTS ECL - Pharmacopeia]”. On the same count and under the same terms, for `CC(=O)c1c(C)[nH]c(C(=O)NCCCN2CCCC2)c1C` the value was “inactive”. For the compound `CCCc1nc2ccccc2c(=O)n1/N=C/c1ccc(O)c(O)c1`, the outcome was “inactive [dye equivalency, Compound Type: qHTS ECL - DPISMR]”. Still for that read-out and setting: for `Oc1c(C(c2ccccn2)N2CCOCC2)ccc2cccnc12` (stereo not given) the value was “inactive”; for `Cc1cc(C)c2c(c1)c(C)cc1nnc(SCC(=O)NCc3ccco3)n12`, “inactive”.

On to `COc1ccc(NC(=O)N2CC3(CCN(C(C)=O)CC3)C2)cc1`, for which the outcome was “inactive [dye equivalency, Compound Type: qHTS ECL - Pharmacopeia]”. For the compound `Nc1ccc2c3c(cccc13)C(=O)NC2=O`, the max dye equivalency was 95 nM (active).

With `Cc1ccc2[nH]c(=O)c(-c3nc4c(C)cccn4c3NCc3ccco3)cc2c1`, the result was inactive.

With `Cc1noc(C)c1S(=O)(=O)Nc1ccc(C(=O)O)cc1`, the outcome was “inactive [dye equivalency, Compound Type: qHTS ECL - DPISMR]”. Same read-out and setting: for `Oc1c(Br)cc(CN(Cc2cc(Br)c(O)c(Br)c2)C2CCCCC2)cc1Br` the value was “inactive [dye equivalency, Compound Type: qHTS ECL - NCI]”. Still for that read-out and setting: then `COCCn1c(=O)c(-c2ccc(OC)cc2)nc2cnc(Oc3cccc(Cl)c3)nc21`, with “inactive [dye equivalency, Compound Type: qHTS ECL - Pharmacopeia]”; and `CCOC(=O)c1c(N)c(C#N)nn1-c1ccccc1C(=O)OC`, with “inactive [dye equivalency, Compound Type: qHTS ECL - DPISMR]”; and `CCc1nc(C)cn1S(=O)(=O)c1cc(OC)c(C)cc1C`, with “inactive”. Same read-out and setting: then `Cn1c(=S)c2[nH]c(SCCCc3ccccc3)nc2n(C)c1=O`, with “inactive [dye equivalency, Compound Type: qHTS ECL - NCI]”.

On to `Cc1cc(Br)ccc1NC(=O)C1CCCO1` (stereo not given), for which the outcome is “inactive [dye equivalency, Compound Type: qHTS ECL - DPISMR]”. In the case of `CC(c1ccco1)N(C(=O)c1ccc(S(=O)(=O)N2CCCCC2)cc1)c1ccccn1` (stereo not given), the result was inactive.

On to `Cc1cccc(N)c1SC1CCCCC1O` (stereo not given), for which the outcome was inactive. Still for that read-out and setting: then `CCC(=O)Nc1cccc(NC(=O)CSc2nnc(-c3ccc(NS(C)(=O)=O)cc3)n2C)c1`, with “inactive”; and `C=CCN(CC=C)C(=O)CN1C(=O)c2ccccc2C1=O`, with “inactive”; and `CN(C)c1ccc(CNC23CN4CN(CN(C4)C2)C3)cc1`, with “inactive [dye equivalency, Compound Type: qHTS ECL - DPISMR]”. Same read-out and setting: for `CCOc1ccc(NC(=O)Nc2ccc(N(C)C(C)=O)cc2)cc1` the value was “inactive [dye equivalency, Compound Type: qHTS ECL - DPISMR]”; for `COc1ccc(OC)c(CN2C(=O)CCC2(C)C(=O)NC2CCCCCC2)c1` (stereo not given), “inactive”; for `Cn1c(CC(=O)Nc2ccccc2)nnc1SCC(=O)c1ccccc1`, “inactive [dye equivalency, Compound Type: qHTS ECL - DPISMR]”.

Regarding `CCn1ccnc1C[C@@H]1COc2ccccc2O1`, the outcome was “inactive [dye equivalency, Compound Type: qHTS ECL - SigmaAldrich]”. In the case of `COc1ccc(OC)c2c(N)c(C#N)c(C(F)(F)C(F)(F)F)nc12`, the result was inactive. In the case of `CCc1nnc(NC(=O)c2c(O)c3c([nH]c2=O)CCCC3)s1`, the result was inactive. Same read-out and setting: then `COCCn1c(=O)c(-c2ccccc2)nc2cnc(N3CCOCC3)nc21`, with “inactive [dye equivalency, Compound Type: qHTS ECL - Pharmacopeia]”; and `Cn1cc(-c2nc3cnc(N4CCNCC4)nc3n(CCc3ccccc3)c2=O)c2ccccc21`, with “inactive [dye equivalency, Compound Type: qHTS ECL - Pharmacopeia]”.

As for `CCNC(=O)CCc1nc(-c2ccc(C(C)(C)C)cc2)no1`, the outcome was “inactive [dye equivalency, Compound Type: qHTS ECL - DPISMR]”.

On to `O=c1cnc2cnc(Nc3ccccc3)nc2n1Cc1ccc(F)cc1`, for which the outcome was “inactive [dye equivalency, Compound Type: qHTS ECL - Pharmacopeia]”. As for `Cc1nc2cnc(Oc3cccc(Cl)c3)nc2n(C2CC2)c1=O`, the outcome is “inactive [dye equivalency, Compound Type: qHTS ECL - Pharmacopeia]”.

Turning to `O=C(Nc1ccccc1)N(Cc1cccnc1)Cc1ccco1`, the outcome was “inactive [dye equivalency, Compound Type: qHTS ECL - DPISMR]”. Still for that read-out and setting: then `CN(C)C(=O)c1ccc(-c2cncnc2NC2CCNCC2)cc1`, with “inactive [dye equivalency, Compound Type: qHTS ECL - Pharmacopeia]”; and `CCc1nnc(NC(=O)CSc2nnc(COc3ccc(C#N)cc3)n2-c2ccccc2)s1`, with “inactive”.

As for `CCOc1cc(S(=O)(=O)NC2CC(C)(C)NC(C)(C)C2)ccc1F`, the outcome was “inactive [dye equivalency, Compound Type: qHTS ECL - DPISMR]”. As for `O=c1c(-c2ccc(F)cc2)nc2cnc(N3CCNCC3)nc2n1Cc1cccs1`, the outcome is “inactive [dye equivalency, Compound Type: qHTS ECL - Pharmacopeia]”.

In the case of `CCOc1ccccc1NC(=O)Nc1cc(OC)ccc1OC`, the outcome is “inactive [dye equivalency, Compound Type: qHTS ECL - DPISMR]”.

Take `COc1cc([C@H]2c3cc4c(cc3[C@@H](O[C@@H]3O[C@H]5CO[C@@H](C)O[C@]5(O)C[C@H]3O)[C@@H]3COC(=O)[C@H]23)OCO4)cc(OC)c1O`: the outcome was “inactive [dye equivalency, Compound Type: qHTS ECL - SigmaAldrich]”. Still for that read-out and setting: for `CN1[C@H]2CC(OC(=O)[C@@H](CO)c3ccccc3)C[C@H]1[C@H]1O[C@H]12` (stereo not given in full) the value was “inactive [dye equivalency, Compound Type: qHTS ECL - Prestwick]”.
